The nature of assay [1]: inhibitors of TNFa-induced NFkB p65 translocation, primary screen, imaging, HUVEC, MLSMR starter and 10KST1 sets (AID 438;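 active = inhibition above 20% together with a positive visual image hit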;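 also: compound added about 3h40 before a 20 min TNFalpha stimulation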;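 as to inhibition: signal is the nuclear over cytoplasmic p65 intensity ratio per well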). As to conditions: HUVEC TNFa-induced p65 nuclear translocation; cell count: measured here: nuclei count (cytotoxicity indicator), at 2.08 µM; inhibition: at 2 µM, stronger effect = higher value, 0% TNFa-plus-vehicle, 100% no-TNFa wells.
The nature of assay [2]: reduction of polyQ htt aggregates in cells – imaging, exon1htt(103Q)mCFP cells, high-content imaging, primary screen (AID 483;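 active = visual image review flags a hit and inhibition of aggregation exceeds 20%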;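 also: compound exposure lasted 3 days before fixation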;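 as to nuclei count: percent of the per-plate median nuclei count of sample wells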). To be noted: exon1htt(103Q)mCFP cell line, aggregate imaging, at 2 µM; inhibition of aggregation: stronger effect = higher value; nuclei count: measured here: cell count, toxicity.
Assay [3] in a line: endothelial E-selectin expression blockers – imaging, HUVEC, immunofluorescence, MLSMR starter and 10KST1 sets, primary screen (AID 487;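 active = visually confirmed hit in the image check and inhibition above 20%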;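 as to inhibition: signal is fraction of cell area covered by stained E-selectin grains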;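 as to nuclei count: 100% = median nuclei count of all wells on the same plate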). As to conditions: HUVEC TNFalpha-induced E-selectin immunofluorescence imaging, at 2 µM; inhibition: stronger effect = higher value; nuclei count: measured here: cell number, toxicity.
Assay [4] concerns the target Voltage-gated potassium channel subunit beta-2 (Rattus norvegicus) (UniProt P62483). Nature of the assay: inhibitors of rat Kvbeta2 reductase activity – biochemical, NADPH fluorescence, primary screen (AID 622).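 Also: slope of raw intensity against log time taken from 70 to 1610 s.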 As to conditions: recombinant KvBeta, 4-cyanobenzaldehyde reduction, at 10 µM, stronger effect = higher value.
Assay [5] shares this target. Nature of the assay: enhancers of rat Kvbeta2 NADPH turnover – biochemical, NADPH fluorescence, primary screen (AID 623;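 active = NADPH fluorescence slope more negative than the mean of all samples by about 3 SD, 99.7% confidence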;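 also: fluorescence intensity change per second fitted from 20 to 320 s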). As to conditions: Recombinant KvBeta, NADPH fluorescence decrease slope, 10 min; at 10 µM; stronger effect = lower value.
Assay [6] deals with Alpha-2C adrenergic receptor (Homo sapiens) (UniProt P18825). Nature of the assay: compounds altering alpha2C-coupled GIRK flux – cell-based, HEK293 alpha2C/GIRK1/2, thallium flux, primary screen (AID 624;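 active = fluorescence slope after compound addition differing from the mean of all screened samples at 99.7% confidence, in either direction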;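 also: slope of fluorescence ratio to pre-addition baseline per second over 15 to 24 s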). To be noted: thallium flux BTC fluorescence, at 10 µM, actives lie on both sides.
A short description of assay [7]: blockers of RIG-like receptor reporter activation – cell-based, Sendai virus stimulus, luciferase, 10K MLSCN set, TLR/RLR signaling modifier project, primary screen (AID 602276;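 active = inhibition at or above 50% at 10 µM; inactive = inhibition below 50%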;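 also: firefly luciferase from ISG56 promoter only with Renilla not read in this screen; 0% = Sendai virus plus DMSO and 100% = medium plus DMSO without virus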). As to conditions: HEK293 RL24 IRF3 luciferase reporter, at 10 µM, stronger effect = higher value.
Assay [8] can be described thus: TLR3 IRF3 reporter activation blockers – cell-based, poly I:C stimulus, luciferase, 10K MLSCN set, primary screen (AID 602277;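 active = inhibition of the reporter signal at or above 50%; inactive = inhibition below 50%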). As to conditions: HEK293-TLR3 RL24 IRF3 luciferase reporter, at 10 µM, stronger effect = higher value.

The results in this text go back to PubChem BioAssay.

Molecules are shown by their SMILES. Active and inactive are the calls of the source.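 The calls were made as follows, unless noted: active = fluorescence slope higher than the sample average by over 3 SD (cut at about -0.22 in these data, passing the limit was not always enough); inactive = the rest.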

Alpha-2C adrenergic receptor (Homo sapiens), sequence (P18825 whole entry, looked up): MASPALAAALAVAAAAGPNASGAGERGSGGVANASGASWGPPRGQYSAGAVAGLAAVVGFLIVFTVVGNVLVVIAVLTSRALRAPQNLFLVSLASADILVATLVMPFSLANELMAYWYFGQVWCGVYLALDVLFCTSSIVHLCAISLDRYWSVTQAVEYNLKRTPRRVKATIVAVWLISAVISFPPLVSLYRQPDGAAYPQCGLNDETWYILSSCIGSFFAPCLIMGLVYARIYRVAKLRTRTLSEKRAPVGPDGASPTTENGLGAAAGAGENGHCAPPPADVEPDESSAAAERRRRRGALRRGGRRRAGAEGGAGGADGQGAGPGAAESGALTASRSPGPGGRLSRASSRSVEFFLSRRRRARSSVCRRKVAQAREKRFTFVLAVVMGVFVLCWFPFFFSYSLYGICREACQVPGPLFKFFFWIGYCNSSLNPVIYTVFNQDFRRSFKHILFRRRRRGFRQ
Voltage-gated potassium channel subunit beta-2 (Rattus norvegicus), sequence (P62483 whole entry, looked up): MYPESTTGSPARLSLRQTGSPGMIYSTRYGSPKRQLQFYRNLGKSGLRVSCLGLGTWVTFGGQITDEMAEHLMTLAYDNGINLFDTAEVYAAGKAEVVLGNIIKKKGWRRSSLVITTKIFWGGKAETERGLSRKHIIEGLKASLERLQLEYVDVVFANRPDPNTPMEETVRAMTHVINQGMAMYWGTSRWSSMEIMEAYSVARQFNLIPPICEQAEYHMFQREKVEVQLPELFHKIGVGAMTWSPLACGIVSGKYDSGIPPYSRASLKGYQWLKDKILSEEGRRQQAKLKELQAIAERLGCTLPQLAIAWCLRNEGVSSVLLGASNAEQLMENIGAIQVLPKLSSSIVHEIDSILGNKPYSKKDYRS

For the compound `CCOC(=O)Cn1c2c(c(=N)c3ccccc31)CCC2`, the cell count in assay [1] is 565. Besides, the inhibition in assay [1] is -7.1% (inactive); in assay [3], 2% (inactive); in assay [7] it was 16% (inactive); in assay [8], 20.3% (inactive). Besides, the inhibition of aggregation in assay [2] is -0.7% (inactive). For the same compound, the figures for the nuclei count in assay [2] and in assay [3] were 106% and 103%, respectively. Besides, the fluorescence slope in assay [4] is -0.623 (inactive). The NADPH fluorescence slope in assay [5] is -3.1e-05 (inactive). In addition, the slope in assay [6] was 0.00442 (inactive).

As for `COc1ccccc1C(=O)Nc1ccc(S(=O)(=O)N2CCCC2)cc1`, in assay [1], the cell count was found to be 676. The inhibition in assay [1] was 2.2% (inactive); in assay [3] it was -22.4% (inactive); in assay [7] it was 8.65% (inactive); in assay [8], -0.301% (inactive). For the same compound, the inhibition of aggregation in assay [2] was 7.3% (inactive). Also, the figures for the nuclei count in assay [2] and in assay [3] were 114% and 108%, respectively. The fluorescence slope in assay [4] is -0.584 (inactive). The NADPH fluorescence slope in assay [5] is -2.5e-05 (inactive). The slope in assay [6] is 0.0037 (inactive).

As for `Cc1ccc(N=Cc2ccc[nH]2)c(O)c1`, the cell count in assay [1] is 438. The inhibition is 4.9% (inactive) in assay [1], 7% (inactive) in assay [3], -10% (inactive) in assay [7] and -22.4% (inactive) in assay [8]. For the same compound, the inhibition of aggregation in assay [2] was 18.3% (inactive). The nuclei count in assay [2] was 108%; in assay [3], 112%. Also, the fluorescence slope in assay [4] is -0.373 (inactive). In addition, the NADPH fluorescence slope in assay [5] was -2.1e-06 (inactive). For the same compound, the slope in assay [6] is 0.0076 (inactive).

Take `O=C(C1CCCN(S(=O)(=O)c2cccc3nonc23)C1)N1CCC(Cc2ccccc2)CC1` (stereo not given): the cell count in assay [1] is 385. Besides, the inhibition in assay [1] is -11.2% (inactive); in assay [3], 24.5% (inactive); in assay [7], 7.74% (inactive); in assay [8], 25.7% (inactive). Also, the inhibition of aggregation in assay [2] was 3% (inactive). Moreover, the figures for the nuclei count in assay [2] and in assay [3] were 101% and 59.6%, respectively. Further, the fluorescence slope in assay [4] was -0.304 (inactive). The NADPH fluorescence slope in assay [5] is -1e-05 (inactive). The slope in assay [6] is 0.00394 (inactive).

Consider `CCCCN(CCCC)CCn1cnc2c([nH]c3ccc(OC)cc32)c1=O`, for which the cell count in assay [1] worked out at 569. For the same compound, the inhibition in assay [1] was -7.1% (inactive); in assay [3], -65.8% (inactive); in assay [7] it was 4.54% (inactive); in assay [8], 30.7% (inactive). The inhibition of aggregation in assay [2] is 0.2% (inactive). The nuclei count in assay [2] was 85.8%; in assay [3], 105%. For the same compound, the fluorescence slope in assay [4] is -0.536 (inactive). The NADPH fluorescence slope in assay [5] is -1.1e-05 (inactive). The slope in assay [6] is 0.00685 (inactive).

As to `CCOC(=O)c1c(C)[nH]c(C(=O)Cn2c(=O)oc3ccccc32)c1C`, the cell count in assay [1] came out at 256. Further, the inhibition is 7.6% (inactive) in assay [1], 31.3% (inactive) in assay [3], -8.59% (inactive) in assay [7] and -12.4% (inactive) in assay [8]. For the same compound, the inhibition of aggregation in assay [2] is 17.3% (inactive). In addition, the nuclei count worked out at 97.3% in assay [2] and 98.7% in assay [3]. For the same compound, the fluorescence slope in assay [4] was -0.285 (inactive). Moreover, in assay [5], the NADPH fluorescence slope was -6.3e-06 (inactive). The slope in assay [6] was 0.00653 (inactive).

In the case of `CCOc1cc(S(=O)(=O)NCc2ccc3c(c2)OCO3)ccc1F`, the cell count in assay [1] is 266. Also, the inhibition is 1.8% (inactive) in assay [1], -32.5% (inactive) in assay [3], 15.3% (inactive) in assay [7] and 9.83% (inactive) in assay [8]. Further, the inhibition of aggregation in assay [2] is -4.1% (inactive). The nuclei count was determined as 98.6% in assay [2] and 103% in assay [3]. The fluorescence slope in assay [4] was -0.407 (inactive). In addition, the NADPH fluorescence slope in assay [5] was -3.8e-05 (inactive). Further, in assay [6], the slope is 0.00471 (inactive).

In the case of `COc1cccc(-c2csc(N3CCN(CC(=O)Nc4ccc5c(c4)OCO5)CC3)n2)c1`, the cell count in assay [1] amounted to 262. Further, the inhibition was 3.1% (inactive) in assay [1], -4.3% (inactive) in assay [3], -45.8% (inactive) in assay [7] and -62.6% (inactive) in assay [8]. Besides, the inhibition of aggregation in assay [2] is -24.6% (inactive). For the same compound, the nuclei count in assay [2] is 88.4%; in assay [3], 91.2%. Further, the fluorescence slope in assay [4] was -0.622 (inactive). Moreover, the NADPH fluorescence slope in assay [5] is -1.3e-05 (inactive). For the same compound, the slope in assay [6] was 0.00556 (inactive).

With `O=C(CN1CCN(Cc2ccc(F)cc2Cl)C1=O)NCCCN1CCOCC1`, the cell count in assay [1] worked out at 477. Further, the inhibition in assay [1] is 7% (inactive); in assay [3], -63.8% (inactive); in assay [7], 0.912% (inactive); in assay [8], 36.5% (inactive). Besides, the inhibition of aggregation in assay [2] was -27.6% (inactive). For the same compound, the nuclei count in assay [2] is 65.3%; in assay [3], 99.9%. Moreover, the fluorescence slope in assay [4] was -0.523 (inactive). Besides, the NADPH fluorescence slope in assay [5] is -3.8e-05 (inactive). The slope in assay [6] was 0.00757 (inactive).

For `COc1ccccc1NC(=O)C1=C(C)Nc2nnnn2C1c1ccccc1OC` (stereo not given), the cell count in assay [1] came to 453. Besides, the inhibition in assay [1] was -0.5% (inactive); in assay [3], 8.8% (inactive); in assay [7], 10.5% (inactive); in assay [8], 33.5% (inactive). Also, in assay [2], the inhibition of aggregation is -7.9% (inactive). The nuclei count in assay [2] was found to be 90.1%; in assay [3], 82.2%. Besides, in assay [4], the fluorescence slope is -0.415 (inactive). Also, the NADPH fluorescence slope in assay [5] is 7.3e-06 (inactive). Besides, the slope in assay [6] is 0.00379 (inactive).
